Data published in PubChem BioAssay AID1159580 (chemical genetic matrix, 2015).
The campaign covered roughly 5,500 compounds. About 2,000 (36%) were called active. Inconclusive results (about 18%) are left out. No stated cut-off is given here; in the data, active means normalized growth mostly below about 0.91 (no sharp cut-off); inconclusive means no clear call, values can overlap the other calls; inactive means mostly above about 0.92. The list shows a part of the results.

Experiment: chemical genetic growth profiling, strain panel (AID 1159580);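 further: tested at 20 µM; growth read once vehicle control cultures reached saturation at 30 °C; 1 = growth at the plate median or of vehicle wells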
Details: S. cerevisiae deletion strains, growth OD
[1] = locus YHR030C, strain SLT2, stronger effect = lower value
[2] = locus YHR079C, strain IRE1, stronger effect = lower value
[3] = locus YJL095W, strain BCK1, stronger effect = lower value
[4] = locus YJR066W, strain TOR1, stronger effect = lower value
[5] = locus YLR113W, strain HOG1, stronger effect = lower value
[6] = locus YNL183C, strain NPR1, stronger effect = lower value
[7] = locus YOR231W, strain MKK1, stronger effect = lower value
[8] = locus YPL256C, strain CLN2, stronger effect = lower value
[9] = locus YAL013W, strain DEP1, stronger effect = lower value
[10] = locus YAL040C, strain CLN3, stronger effect = lower value
[11] = locus YER002W, strain NOP16, stronger effect = lower value
[12] = locus YMR263W, strain SAP30, stronger effect = lower value
[13] = locus YNL153C, strain GIM3, stronger effect = lower value
[14] = locus YNL175C, strain NOP13, stronger effect = lower value
[15] = locus YNL197C, strain WHI3, stronger effect = lower value
[16] = locus YNL224C, strain SQS1, stronger effect = lower value
[17] = locus YNL322C, strain KRE1, stronger effect = lower value
[18] = locus YOR083W, strain WHI5 (second series), stronger effect = lower value
[19] = locus YPL055C, strain LGE1, stronger effect = lower value
[20] = locus YPL241C, strain CIN2, stronger effect = lower value
[21] = locus YCL061C, strain MRC1, stronger effect = lower value
[22] = locus YJR075W, strain HOC1, stronger effect = lower value

Measured: normalized growth

C[N+](C)(C)C[C@H](O)CC(=O)[O-]
inactive: [1] 0.972 | [2] 0.984 | [3] 1.02 | [4] 0.923 | [5] 1.01 | [6] 0.923 | [7] 0.962 | [8] 0.961

NCCc1ccc(S(=O)(=O)F)cc1
inactive: [9] 1 | [10] 1.01 | [11] 1.02 | [12] 1 | [13] 1.03 | [14] 1 | [15] 1.04 | [16] 1 | [17] 1.01 | [18] 0.997 | [19] 1.02 | [20] 1.01

CCCCCCCCCCCCCCC(C(=O)O)C(O)(CC(=O)OC)C(=O)O (stereo unspecified)
inactive: locus YAL021C, strain ccr4, stronger effect = lower value 1.04 | locus YAL026C, strain drs2, stronger effect = lower value 0.997 | locus YAL030W, strain snc1, stronger effect = lower value 1 | locus YBL061C, strain skt5, stronger effect = lower value 0.97 | locus YBR009C, strain hhf1, stronger effect = lower value 0.955 | locus YBR023C, strain chs3, stronger effect = lower value 0.967 | locus YBR171W, strain sec66, stronger effect = lower value 0.999 | locus YBR231C, strain swc5, stronger effect = lower value 0.986 | locus YBR279W, strain paf1, stronger effect = lower value 0.988 | locus YCL011C, strain gbp2, stronger effect = lower value 1 | locus YCL016C, strain dcc1, stronger effect = lower value 1.01 | [21] 0.986 | locus YCL069W, strain vba3, stronger effect = lower value 1.02 | locus YCR088W, strain abp1, stronger effect = lower value 1.02 | locus YDL005C, strain med2, stronger effect = lower value 0.987 | locus YDL040C, strain nat1, stronger effect = lower value 0.985 | locus YDR001C, strain nth1, stronger effect = lower value 1.02 | locus YDR069C, strain doa4, stronger effect = lower value 1.07 | locus YDR137W, strain rgp1, stronger effect = lower value 0.999 | locus YDR159W, strain sac3, stronger effect = lower value 0.996 | locus YDR195W, strain ref2 1.03 | locus YDR297W, strain sur2, stronger effect = lower value 0.994 | locus YDR334W, strain swr1, stronger effect = lower value 1.01 | locus YDR335W, strain msn5, stronger effect = lower value 0.977 | locus YDR392W, strain spt3, stronger effect = lower value 0.857 | locus YEL003W, strain gim4, stronger effect = lower value 0.98 | locus YEL037C, strain rad23, stronger effect = lower value 1 | locus YEL061C, strain CIN8 (second series), stronger effect = lower value 1.01 | locus YER015W, strain faa2, stronger effect = lower value 1 | locus YER016W, strain bim1, stronger effect = lower value 1 | locus YER111C, strain swi4, stronger effect = lower value 0.964 | locus YER155C, strain BEM2 (second series), stronger effect = lower value 0.981 | locus YFR010W, strain ubp6, stronger effect = lower value 1.08 | locus YGL167C, strain pmr1, stronger effect = lower value 0.981 | locus YGL173C, strain kem1, stronger effect = lower value 0.958 | locus YGL227W, strain vid30, stronger effect = lower value 1 | locus YGL240W, strain doc1, stronger effect = lower value 0.987 | locus YGL253W, strain hxk2, stronger effect = lower value 0.966 | locus YHR027C, strain rpn1, stronger effect = lower value 0.994 | [1] 0.973 | [2] 1 | locus YHR142W, strain chs7, stronger effect = lower value 0.927 | locus YJL092W, strain hpr5, stronger effect = lower value 1.01 | locus YJL095W, strain BCK1 (second series), stronger effect = lower value 1 | [3] 0.952 | locus YJL115W, strain asf1, stronger effect = lower value 0.976 | locus YJL154C, strain vps35, stronger effect = lower value 1.01 | locus YJL164C, strain tpk1, stronger effect = lower value 0.979 | locus YJL166W, strain qcr8, stronger effect = lower value 0.976 | locus YJL187C, strain SWE1, stronger effect = lower value 0.995 | [4] 0.898 | locus YKL160W, strain elf1, stronger effect = lower value 0.99 | locus YKR026C, strain gcn3, stronger effect = lower value 0.999 | locus YKR091W, strain srl3, stronger effect = lower value 1.01 | locus YLL001W, strain dnm1, stronger effect = lower value 0.992 | locus YLL026W, stronger effect = lower value 0.997 | locus YLL041C, strain sdh2, stronger effect = lower value 1.01 | locus YLR027C, strain aat2, stronger effect = lower value 0.969 | [5] 1.02 | locus YLR221C, strain rsa3, stronger effect = lower value 0.947 | locus YLR258W, strain gsy2, stronger effect = lower value 1 | locus YLR262C, strain YPT6 (second series), stronger effect = lower value 0.986 | locus YLR320W, strain mms22, stronger effect = lower value 0.996 | locus YLR342W, strain FKS1, stronger effect = lower value 1 | locus YLR357W, strain rsc2, stronger effect = lower value 0.926 | locus YLR370C, strain arc18, stronger effect = lower value 1.01 | locus YLR384C, strain iki3, stronger effect = lower value 1 | locus YML120C, strain ndi1, stronger effect = lower value 1.02 | locus YMR125W, strain sto1, stronger effect = lower value 1.01 | locus YMR129W, stronger effect = lower value 1.01 | locus YMR205C, strain PFK2, stronger effect = lower value 1.04 | locus YMR231W, strain pep5, stronger effect = lower value 0.941 | locus YNL071W, strain lat1, stronger effect = lower value 1.02 | [6] 0.871 | locus YNL209W, strain ssb2, stronger effect = lower value 1.01 | locus YNL248C, strain rpa49, stronger effect = lower value 0.996 | locus YNL322C, strain KRE1 (second series), stronger effect = lower value 1.02 | locus YNR049C, strain mso1, stronger effect = lower value 0.999 | locus YOR001W, strain rrp6, stronger effect = lower value 0.981 | locus YOR070C, strain gyp1, stronger effect = lower value 0.985 | locus YOR080W, strain dia2, stronger effect = lower value 0.994 | locus YOR083W, strain WHI5, stronger effect = lower value 0.967 | locus YOR106W, strain vam3, stronger effect = lower value 0.982 | [7] 1.02 | locus YOR265W, strain rbl2, stronger effect = lower value 1 | locus YOR290C, strain snf2, stronger effect = lower value 1.04 | locus YPL051W, strain arl3, stronger effect = lower value 0.95 | locus YPL078C, strain atp4, stronger effect = lower value 0.996 | locus YPL106C, strain sse1, stronger effect = lower value 0.976 | locus YPL240C, strain hsp82, stronger effect = lower value 1 | [8] 0.999
active: locus YHR013C, strain ard1, stronger effect = lower value 1.62 [resistant] | locus YJL129C, strain trk1, stronger effect = lower value 0.869 | locus YMR058W, strain fet3, stronger effect = lower value 0.9 | locus YOR270C, strain vph1, stronger effect = lower value 1.45 [resistant]

CCCCCC(O)CCCC(=O)O (stereo unspecified)
inactive: [10] 1.02 | locus YCL061C, strain MRC1 (second series), stronger effect = lower value 1.01 | locus YDR363W, strain ESC2, stronger effect = lower value 1.01 | [11] 1.03 | [22] 1.02 | [14] 1.02 | [15] 1.05 | [16] 0.991 | [18] 1.06

CCCCCCCCCCCCCCCCC(C(=O)O)C(O)(CC(=O)O)C(=O)O (stereo unspecified)
active: [1] 0.501 | [2] 0.804 | [3] 0.581 | [4] 0.566 | [5] 0.48 | [6] 0.648 | [7] 0.836
inactive: [8] 0.863

CCCC(CC(=O)O)(C(=O)O)c1ccccc1 (stereo unspecified)
inactive: [9] 1.01 | locus YBR229C, strain ROT2, stronger effect = lower value 1 | [21] 1.01 | locus YDL101C, strain DUN1, stronger effect = lower value 1.01 | locus YDR150W, strain NUM1, stronger effect = lower value 1 | locus YEL061C, strain CIN8, stronger effect = lower value 1.01 | locus YGR078C, strain PAC10, stronger effect = lower value 1 | locus YGR229C, strain SMI1, stronger effect = lower value 1.01 | [1] 1.12 | locus YHR087W, strain rtc3, stronger effect = lower value 1 | locus YJR043C, strain POL32, stronger effect = lower value 1.01 | [22] 1 | locus YLR039C, strain RIC1, stronger effect = lower value 1.03 | locus YLR058C, strain SHM2 (second series), stronger effect = lower value 1.01 | locus YLR085C, strain ARP6, stronger effect = lower value 1.05 | locus YLR262C, strain YPT6, stronger effect = lower value 1.02 | locus YML094W, strain GIM5, stronger effect = lower value 1.02 | locus YMR219W, strain ESC1, stronger effect = lower value 1.01 | [12] 1 | [13] 1 | locus YNL298W, strain CLA4 (second series), stronger effect = lower value 1.03 | [17] 0.998 | locus YNR030W, strain Alg12, stronger effect = lower value 1.01 | [19] 1.06 | [20] 1.02 | locus YPR135W, strain CTF4, stronger effect = lower value 1.06

CCCCC[C@H](CC(=O)O)C(=O)O
inactive: [1] 1.04 | [2] 1.03 | [3] 1.04 | [4] 1.03 | [5] 0.945 | [6] 0.989 | [7] 1.05 | [8] 1.02
